Holding throughout (assay): PBM; 200 nM protein, PBS
Holding throughout (details): dsDNA, one strand shown

In test [1] the target is HESX1 (Homo sapiens, UniProt Q9UBX0 95-180, R165K).
Test [2] deals with T1, SIX6 (Homo sapiens, UniProt O95475 114-200, L167I).
T1 sequence: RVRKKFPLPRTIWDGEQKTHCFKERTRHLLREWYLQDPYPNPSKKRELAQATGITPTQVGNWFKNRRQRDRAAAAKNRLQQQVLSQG

Test [3] deals with T2, SIX6 (Homo sapiens, UniProt O95475 114-200, L143V).
T2 sequence: T1 sequence with L30V, I54L

For test [4], the target named is HOXC10 (Homo sapiens, UniProt Q9NYD6 254-340).
HOXC10 (Homo sapiens, UniProt Q9NYD6 254-340), sequence (Q9NYD6 254-340): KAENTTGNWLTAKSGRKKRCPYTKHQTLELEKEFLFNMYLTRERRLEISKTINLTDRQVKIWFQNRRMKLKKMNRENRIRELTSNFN
For test [5], the target named is T3, SIX6 (Homo sapiens, UniProt O95475 114-200, H141N).
T3 sequence: T1 sequence with H28N, I54L

In test [6] the target is T4, SIX6 (Homo sapiens, UniProt O95475 114-200, T165P).
T4 sequence: T1 sequence with T52P, I54L

The target in test [7] is T5, SIX6 (Homo sapiens, UniProt O95475 114-200, L167M).
T5 sequence: T1 sequence with I54M

Test [8] deals with T6, SIX6 (Homo sapiens, UniProt O95475 114-200, L143M).
T6 sequence: T1 sequence with L30M, I54L

Test [9] has as its target T7, SIX6 (Homo sapiens, UniProt O95475 114-200, L143I).
T7 sequence: T1 sequence with L30I, I54L

Test [10] concerns the target T8, SIX6 (Homo sapiens, UniProt O95475 114-200, T165G).
T8 sequence: T1 sequence with T52G, I54L

The target in test [11] is HESX1 (Homo sapiens, UniProt Q9UBX0 95-180).
HESX1 (Homo sapiens, UniProt Q9UBX0 95-180), sequence (Q9UBX0 95-180): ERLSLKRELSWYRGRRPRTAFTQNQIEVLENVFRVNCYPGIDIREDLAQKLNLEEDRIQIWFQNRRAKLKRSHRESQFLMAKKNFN
For test [12], the target named is T9, SIX6 (Homo sapiens, UniProt O95475 114-200, T139Q).
T9 sequence: T1 sequence with T26Q, I54L

Test [13] has as its target T10, SIX6 (Homo sapiens, UniProt O95475 114-200, T165A).
T10 sequence: T1 sequence with T52A, I54L

For test [14], the target named is HOXC10 (Homo sapiens, UniProt Q9NYD6 254-340, K271E).
HOXC10 (Homo sapiens, UniProt Q9NYD6 254-340, K271E), sequence (Q9NYD6 254-340 K271E): as the sequence (Q9NYD6 254-340) above, with K18E counted along it
Test [15] concerns the target T11, SIX6 (Homo sapiens, UniProt O95475 114-200, L167V).
T11 sequence: T1 sequence with I54V

Test [16] deals with PROP1 (Homo sapiens, UniProt O75360 56-141).
PROP1 (Homo sapiens, UniProt O75360 56-141), sequence (O75360 56-141): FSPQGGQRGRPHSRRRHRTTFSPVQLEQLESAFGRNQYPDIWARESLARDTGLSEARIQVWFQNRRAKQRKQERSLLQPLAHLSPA
Test [17] addresses HESX1 (Homo sapiens, UniProt Q9UBX0 95-180, R109Q).
The target of test [18] is T12, SIX6 (Homo sapiens, UniProt O95475 114-200).
T12 sequence: T1 sequence with I54L

In test [19] the target is PROP1 (Homo sapiens, UniProt O75360 56-141, R99H).
PROP1 (Homo sapiens, UniProt O75360 56-141, R99H), sequence (O75360 56-141 R99H): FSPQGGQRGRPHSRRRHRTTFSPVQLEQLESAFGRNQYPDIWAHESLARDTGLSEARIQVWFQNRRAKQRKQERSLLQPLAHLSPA
Test [20] has as its target T13, SIX6 (Homo sapiens, UniProt O95475 114-200, T165I).
T13 sequence: T1 sequence with T52I, I54L

The target of test [21] is HESX1 (Homo sapiens, UniProt Q9UBX0 95-180, P111T).
HESX1 (Homo sapiens, UniProt Q9UBX0 95-180, P111T), sequence (Q9UBX0 95-180 P111T): as the sequence (Q9UBX0 95-180) above, with P17T counted along it
For test [22], the target named is PROP1 (Homo sapiens, UniProt O75360 56-141, F88S).
PROP1 (Homo sapiens, UniProt O75360 56-141, F88S), sequence (O75360 56-141 F88S): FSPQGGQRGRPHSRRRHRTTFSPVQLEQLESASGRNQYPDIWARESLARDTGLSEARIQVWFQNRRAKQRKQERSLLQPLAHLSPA
Test [23] addresses HESX1 (Homo sapiens, UniProt Q9UBX0 95-180, F115L).
Test [24] addresses T14, VENTX (Homo sapiens, UniProt O95231 78-163, R121Q).
T14 sequence: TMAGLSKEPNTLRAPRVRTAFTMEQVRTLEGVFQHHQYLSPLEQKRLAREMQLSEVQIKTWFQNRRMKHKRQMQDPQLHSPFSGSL

Test [25] concerns the target HOXA4 (Homo sapiens, UniProt Q00056 201-287, W262R).
The target of test [26] is T15, VENTX (Homo sapiens, UniProt O95231 78-163).
T15 sequence: T14 sequence with Q44R

Test [27] addresses HOXA7 (Homo sapiens, UniProt P31268 116-202).
Test [28] deals with T16, VENTX (Homo sapiens, UniProt O95231 78-163, Y115F).
T16 sequence: T14 sequence with Y38F, Q44R

In test [29] the target is HOXA4 (Homo sapiens, UniProt Q00056 201-287, R217L).
HOXA4 (Homo sapiens, UniProt Q00056 201-287, R217L), sequence (Q00056 201-287 R217L): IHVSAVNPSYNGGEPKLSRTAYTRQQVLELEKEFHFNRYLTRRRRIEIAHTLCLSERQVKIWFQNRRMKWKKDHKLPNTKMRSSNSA
Test [30] deals with HOXA4 (Homo sapiens, UniProt Q00056 201-287).
HOXA4 (Homo sapiens, UniProt Q00056 201-287), sequence (Q00056 201-287): as the sequence (Q00056 201-287 R217L) above, with L17R counted along it
Test [31] concerns the target HOXA7 (Homo sapiens, UniProt P31268 116-202, W177C).
Test [32] has as its target HOXA4 (Homo sapiens, UniProt Q00056 201-287, W262F).
For test [33], the target named is HOXC9 (Homo sapiens, UniProt P31274 178-260, K195R).
HOXC9 (Homo sapiens, UniProt P31274 178-260, K195R), sequence (P31274 178-260 K195R): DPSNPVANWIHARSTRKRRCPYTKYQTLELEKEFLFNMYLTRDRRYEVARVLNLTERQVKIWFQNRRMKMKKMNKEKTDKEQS
Test [34] deals with HOXC9 (Homo sapiens, UniProt P31274 178-260).
HOXC9 (Homo sapiens, UniProt P31274 178-260), sequence (P31274 178-260): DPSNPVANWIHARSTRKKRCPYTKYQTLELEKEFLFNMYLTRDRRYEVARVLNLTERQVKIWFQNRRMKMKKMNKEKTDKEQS
For test [35], the target named is ALX1 (Homo sapiens, UniProt Q15699 118-204, L144V).
ALX1 (Homo sapiens, UniProt Q15699 118-204, L144V), sequence (Q15699 118-204 L144V): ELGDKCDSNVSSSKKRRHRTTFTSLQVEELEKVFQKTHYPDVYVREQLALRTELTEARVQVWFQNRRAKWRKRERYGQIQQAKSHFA
Test [36] addresses HOXC9 (Homo sapiens, UniProt P31274 178-260, R193K).
In test [37] the target is ALX1 (Homo sapiens, UniProt Q15699 118-204, L144R).
ALX1 (Homo sapiens, UniProt Q15699 118-204, L144R), sequence (Q15699 118-204 L144R): as the sequence (Q15699 118-204 L144V) above, with V27R counted along it
Test [38] addresses VAX1 (Homo sapiens, UniProt Q5SQQ9 86-172).
For test [39], the target named is HOXC9 (Homo sapiens, UniProt P31274 178-260, R222W).
HOXC9 (Homo sapiens, UniProt P31274 178-260, R222W), sequence (P31274 178-260 R222W): as the sequence (P31274 178-260) above, with R45W counted along it
For test [40], the target named is VAX1 (Homo sapiens, UniProt Q5SQQ9 86-172, T142I).
VAX1 (Homo sapiens, UniProt Q5SQQ9 86-172, T142I), sequence (Q5SQQ9 86-172 T142I): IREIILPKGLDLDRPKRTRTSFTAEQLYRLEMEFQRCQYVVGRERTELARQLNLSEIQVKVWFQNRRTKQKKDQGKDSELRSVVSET
Test [41] has as its target ALX1 (Homo sapiens, UniProt Q15699 118-204).
Test [42] deals with VAX1 (Homo sapiens, UniProt Q5SQQ9 86-172, K157R).
VAX1 (Homo sapiens, UniProt Q5SQQ9 86-172, K157R), sequence (Q5SQQ9 86-172 K157R): as the sequence (Q5SQQ9 86-172 T142I) above, with I57T, K72R counted along it

Numbering of substitutions follows the chain as printed.

HESX1 (Homo sapiens, UniProt Q9UBX0 95-180, R109Q), sequence (Q9UBX0 95-180 R109Q): as the sequence (Q9UBX0 95-180) above, with R15Q counted along it
HESX1 (Homo sapiens, UniProt Q9UBX0 95-180, F115L), sequence (Q9UBX0 95-180 F115L): as the sequence (Q9UBX0 95-180) above, with F21L counted along it
HESX1 (Homo sapiens, UniProt Q9UBX0 95-180, R165K), sequence (Q9UBX0 95-180 R165K): as the sequence (Q9UBX0 95-180) above, with R71K counted along it
HOXC9 (Homo sapiens, UniProt P31274 178-260, R193K), sequence (P31274 178-260 R193K): as the sequence (P31274 178-260) above, with R16K counted along it
ALX1 (Homo sapiens, UniProt Q15699 118-204), sequence (Q15699 118-204): as the sequence (Q15699 118-204 L144V) above, with V27L counted along it
HOXA7 (Homo sapiens, UniProt P31268 116-202, W177C), sequence (P31268 116-202 W177C): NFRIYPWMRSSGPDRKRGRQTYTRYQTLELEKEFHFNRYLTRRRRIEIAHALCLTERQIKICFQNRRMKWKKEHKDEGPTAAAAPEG
VAX1 (Homo sapiens, UniProt Q5SQQ9 86-172), sequence (Q5SQQ9 86-172): as the sequence (Q5SQQ9 86-172 T142I) above, with I57T counted along it
HOXA7 (Homo sapiens, UniProt P31268 116-202), sequence (P31268 116-202): as the sequence (P31268 116-202 W177C) above, with C62W counted along it
HOXA4 (Homo sapiens, UniProt Q00056 201-287, W262F), sequence (Q00056 201-287 W262F): as the sequence (Q00056 201-287 R217L) above, with L17R, W62F counted along it
HOXA4 (Homo sapiens, UniProt Q00056 201-287, W262R), sequence (Q00056 201-287 W262R): as the sequence (Q00056 201-287 R217L) above, with L17R, W62R counted along it

As to CGCACGCC, the binding signal with HESX1 [1] is 6.51 upbm affinity estimate (log intensity, higher = more binding, comparable within an allelic series); with SIX6 [2] it was 8.9 upbm affinity estimate (log intensity, higher = more binding, comparable within an allelic series); with SIX6 [3] it was 8.88 upbm affinity estimate (log intensity, higher = more binding, comparable within an allelic series); with HOXC10 [4], 10.1 upbm affinity estimate (log intensity, higher = more binding, comparable within an allelic series); in the test with SIX6 [5], 8.95 upbm affinity estimate (log intensity, higher = more binding, comparable within an allelic series); with SIX6 [6], 8.83 upbm affinity estimate (log intensity, higher = more binding, comparable within an allelic series). For the same sequence, the binding signal with SIX6 [7] was 9.01 upbm affinity estimate (log intensity, higher = more binding, comparable within an allelic series); in the test with SIX6 [8], 8.91 upbm affinity estimate (log intensity, higher = more binding, comparable within an allelic series); in the test with SIX6 [9], 8.97 upbm affinity estimate (log intensity, higher = more binding, comparable within an allelic series); with SIX6 [10], 8.9 upbm affinity estimate (log intensity, higher = more binding, comparable within an allelic series); with HESX1 [11] it was 6.47 upbm affinity estimate (log intensity, higher = more binding, comparable within an allelic series); in the test with SIX6 [12], 8.93 upbm affinity estimate (log intensity, higher = more binding, comparable within an allelic series). The binding signal is 8.87 upbm affinity estimate (log intensity, higher = more binding, comparable within an allelic series) in the test with SIX6 [13]; 10 upbm affinity estimate (log intensity, higher = more binding, comparable within an allelic series) in the test with HOXC10 [14]; 8.9 upbm affinity estimate (log intensity, higher = more binding, comparable within an allelic series) in the test with SIX6 [15]; 6.43 upbm affinity estimate (log intensity, higher = more binding, comparable within an allelic series) with PROP1 [16]; 6.54 upbm affinity estimate (log intensity, higher = more binding, comparable within an allelic series) with HESX1 [17]; 8.9 upbm affinity estimate (log intensity, higher = more binding, comparable within an allelic series) with SIX6 [18]. For the same sequence, the binding signal with PROP1 [19] is 6.77 upbm affinity estimate (log intensity, higher = more binding, comparable within an allelic series); with SIX6 [20], 8.9 upbm affinity estimate (log intensity, higher = more binding, comparable within an allelic series); with HESX1 [21], 6.43 upbm affinity estimate (log intensity, higher = more binding, comparable within an allelic series); with PROP1 [22], 6.63 upbm affinity estimate (log intensity, higher = more binding, comparable within an allelic series); in the test with HESX1 [23] it was 6.48 upbm affinity estimate (log intensity, higher = more binding, comparable within an allelic series).

As to CCTAGCTC, the binding signal in the test with HESX1 [1] was 6.41 upbm affinity estimate (log intensity, higher = more binding, comparable within an allelic series); with VENTX [24] it was 8.35 upbm affinity estimate (log intensity, higher = more binding, comparable within an allelic series); with HOXA4 [25], 9.86 upbm affinity estimate (log intensity, higher = more binding, comparable within an allelic series); with VENTX [26], 8.47 upbm affinity estimate (log intensity, higher = more binding, comparable within an allelic series); with HOXA7 [27] it was 8.59 upbm affinity estimate (log intensity, higher = more binding, comparable within an allelic series); with VENTX [28] it was 8.28 upbm affinity estimate (log intensity, higher = more binding, comparable within an allelic series). Also, the binding signal with HESX1 [11] is 6.56 upbm affinity estimate (log intensity, higher = more binding, comparable within an allelic series); with HOXA4 [29] it was 9.83 upbm affinity estimate (log intensity, higher = more binding, comparable within an allelic series); in the test with HOXA4 [30] it was 9.82 upbm affinity estimate (log intensity, higher = more binding, comparable within an allelic series); in the test with HESX1 [17], 6.57 upbm affinity estimate (log intensity, higher = more binding, comparable within an allelic series); in the test with HESX1 [21] it was 6.46 upbm affinity estimate (log intensity, higher = more binding, comparable within an allelic series); with HESX1 [23], 6.62 upbm affinity estimate (log intensity, higher = more binding, comparable within an allelic series). The binding signal in the test with HOXA7 [31] is 8.42 upbm affinity estimate (log intensity, higher = more binding, comparable within an allelic series); in the test with HOXA4 [32] it was 9.87 upbm affinity estimate (log intensity, higher = more binding, comparable within an allelic series).

For GCCAGCCC, the binding signal was 6.58 upbm affinity estimate (log intensity, higher = more binding, comparable within an allelic series) with HESX1 [1]; 8.95 upbm affinity estimate (log intensity, higher = more binding, comparable within an allelic series) with SIX6 [2]; 9.67 upbm affinity estimate (log intensity, higher = more binding, comparable within an allelic series) with HOXC9 [33]; 8.86 upbm affinity estimate (log intensity, higher = more binding, comparable within an allelic series) with SIX6 [3]; 9.06 upbm affinity estimate (log intensity, higher = more binding, comparable within an allelic series) with SIX6 [5]; 8.85 upbm affinity estimate (log intensity, higher = more binding, comparable within an allelic series) with SIX6 [6]. For the same sequence, the binding signal in the test with SIX6 [7] was 9.06 upbm affinity estimate (log intensity, higher = more binding, comparable within an allelic series); with SIX6 [8], 9.06 upbm affinity estimate (log intensity, higher = more binding, comparable within an allelic series); in the test with SIX6 [9], 8.94 upbm affinity estimate (log intensity, higher = more binding, comparable within an allelic series); with SIX6 [10], 9.06 upbm affinity estimate (log intensity, higher = more binding, comparable within an allelic series); with HESX1 [11], 6.38 upbm affinity estimate (log intensity, higher = more binding, comparable within an allelic series); in the test with SIX6 [12] it was 9.07 upbm affinity estimate (log intensity, higher = more binding, comparable within an allelic series). Moreover, the binding signal with HOXC9 [34] is 9.67 upbm affinity estimate (log intensity, higher = more binding, comparable within an allelic series); in the test with ALX1 [35] it was 6.53 upbm affinity estimate (log intensity, higher = more binding, comparable within an allelic series); with SIX6 [13] it was 9.01 upbm affinity estimate (log intensity, higher = more binding, comparable within an allelic series); in the test with HOXC9 [36], 9.67 upbm affinity estimate (log intensity, higher = more binding, comparable within an allelic series); with ALX1 [37], 6.62 upbm affinity estimate (log intensity, higher = more binding, comparable within an allelic series); with SIX6 [15] it was 8.96 upbm affinity estimate (log intensity, higher = more binding, comparable within an allelic series). Further, the binding signal was 6.42 upbm affinity estimate (log intensity, higher = more binding, comparable within an allelic series) with HESX1 [17]; 8.98 upbm affinity estimate (log intensity, higher = more binding, comparable within an allelic series) in the test with SIX6 [18]; 7.02 upbm affinity estimate (log intensity, higher = more binding, comparable within an allelic series) with VAX1 [38]; 9.01 upbm affinity estimate (log intensity, higher = more binding, comparable within an allelic series) with SIX6 [20]; 6.51 upbm affinity estimate (log intensity, higher = more binding, comparable within an allelic series) with HESX1 [21]; 9.62 upbm affinity estimate (log intensity, higher = more binding, comparable within an allelic series) with HOXC9 [39]. Moreover, the binding signal is 6.51 upbm affinity estimate (log intensity, higher = more binding, comparable within an allelic series) with HESX1 [23]; 7.2 upbm affinity estimate (log intensity, higher = more binding, comparable within an allelic series) with VAX1 [40]; 6.43 upbm affinity estimate (log intensity, higher = more binding, comparable within an allelic series) with ALX1 [41]; 7.16 upbm affinity estimate (log intensity, higher = more binding, comparable within an allelic series) in the test with VAX1 [42].

In the case of CCAGGACC, the binding signal with HESX1 [1] was 6.54 upbm affinity estimate (log intensity, higher = more binding, comparable within an allelic series); with VENTX [24], 8.04 upbm affinity estimate (log intensity, higher = more binding, comparable within an allelic series); with VENTX [26], 7.74 upbm affinity estimate (log intensity, higher = more binding, comparable within an allelic series); in the test with VENTX [28], 8.14 upbm affinity estimate (log intensity, higher = more binding, comparable within an allelic series); with HESX1 [11], 6.39 upbm affinity estimate (log intensity, higher = more binding, comparable within an allelic series); with HESX1 [17] it was 6.57 upbm affinity estimate (log intensity, higher = more binding, comparable within an allelic series). The binding signal is 6.52 upbm affinity estimate (log intensity, higher = more binding, comparable within an allelic series) with HESX1 [21] and 6.51 upbm affinity estimate (log intensity, higher = more binding, comparable within an allelic series) with HESX1 [23].

These data come from PMC11006913.
